Source: PubChem
Sampled rows, rich in hits. Any-hit rate of the full collection: about 3.1%.
proKLK7 act – activates the human kallikrein-7 zymogen. P49862. purified proKLK7, EDANS-DABCYL substrate fluorescence; 100% is mature enzyme control, 0% vehicle. activation, % at 7 µM. actives 0.9% (n = 370,000). AID 652039;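 active means activation above the mean of all tested compounds plus 3 SD, computed per campaign excluding outliers beyond control limits, cut at about 13% in these data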
Rin1 Abl inh – blocks binding of human Rin1 to Abl; actives 0.4% (n = 360,000); inhibition, % at 7.35 µM; AID 588664; TR-FRET Rin1/Abl binding, biochemical; P00519+Q13671; in the data active means inhibition above about 5%, passing the limit was not always enough
UHRF1 binding – blocks human UHRF1 binding to methylated DNA. Q96T88. UHRF1 binding to methylated oligo, TR-FRET. inhibition, % at 4.4 µM. actives 0.75% (n = 370,000). AID 687016; in the data active means inhibition above about 21%;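 further: UHRF1 SRA domain binding a hemimethylated CpG hairpin DNA probe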
LEDGF integ inh – blocks HIV-1 LEDGF/p75-dependent DNA integration | TR-FRET IN-LEDGF/p75 DNA integration, Eu/Cy5 | inhibition, % at 3.7 µM | actives 0.64% (n = 370,000);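 active means inhibition above the screen-wide mean plus 3 SD, cut at about 13% in these data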;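 further: signal is the Cy5 over europium emission ratio at 671 and 618 nm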
Neddyl block – cullin neddylation inhibition | P61081+Q13564 | TR-FRET cullin neddylation, biochemical | calls only at 25 µM | actives 0.58% (n = 360,000); in the data active means inhibition above about 36%
Target sequence (P61081 whole entry, looked up): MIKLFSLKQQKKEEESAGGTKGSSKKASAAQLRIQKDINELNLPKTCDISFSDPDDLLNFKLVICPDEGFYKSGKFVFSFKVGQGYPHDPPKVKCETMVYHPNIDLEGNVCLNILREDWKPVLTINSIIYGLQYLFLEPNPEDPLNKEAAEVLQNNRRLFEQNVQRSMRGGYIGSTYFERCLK
Target sequence (Q13564 whole entry, looked up): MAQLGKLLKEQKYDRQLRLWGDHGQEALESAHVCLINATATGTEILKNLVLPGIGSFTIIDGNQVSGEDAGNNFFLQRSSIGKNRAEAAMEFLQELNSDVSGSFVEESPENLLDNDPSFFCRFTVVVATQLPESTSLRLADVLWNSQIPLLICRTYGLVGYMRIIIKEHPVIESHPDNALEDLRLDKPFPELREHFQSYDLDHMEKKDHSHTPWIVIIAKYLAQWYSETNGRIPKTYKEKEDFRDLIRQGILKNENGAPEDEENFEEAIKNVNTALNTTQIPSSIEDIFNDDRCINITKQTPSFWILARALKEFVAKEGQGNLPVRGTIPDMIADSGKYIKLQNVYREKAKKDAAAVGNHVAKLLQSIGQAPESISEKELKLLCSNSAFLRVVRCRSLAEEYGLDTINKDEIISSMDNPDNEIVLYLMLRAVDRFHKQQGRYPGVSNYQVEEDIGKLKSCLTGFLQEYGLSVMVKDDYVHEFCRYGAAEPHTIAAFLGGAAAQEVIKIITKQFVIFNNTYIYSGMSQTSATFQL
MBD2 DNA inh – blocks human MBD2 binding to methylated DNA; actives 0.31% (n = 370,000); TR-FRET, MBD2 binding to methylated oligonucleotide; inhibition, % at 4.4 µM; Q9UBB5; in the data active means inhibition above about 13%
Large screens that a line does not name were inactive.

CC(C)(C)OC(=O)N1CCC(NC(=O)c2[nH]c(C(F)(F)F)nc2-c2ccccc2)CC1	none
O=C(Nn1c(-c2ccc(F)cc2)nc2ccccc2c1=O)C1CCCCC1	none
Cc1cc(C)c2c(=N)c3ccccc3n(CCCCCCCCn3c4ccccc4c(=N)c4c(C)cc(C)nc43)c2n1	proKLK7 act 37, UHRF1 binding 41, MBD2 DNA inh 28
CC(C)c1[nH]nc2c1C(c1ccccc1)N(c1ccccc1)C2=O (stereo not drawn)	none (no result: Rin1 Abl inh, Neddyl block)
COC(=O)c1ccc(OC(=O)CS(=O)c2ccccc2[N+](=O)[O-])cc1 (stereo not drawn)	UHRF1 binding 62
CC(C)CN1C(=O)c2ccc(NC(=O)c3ccco3)cc2C1=O	none
CCOC(=O)c1c(Cc2cccc(Cl)c2)c[nH]c1C	none
CCOC(=O)COc1ccccc1/C=N\NC(=O)c1cc2c(ccc3ccccc32)o1	Neddyl block active
Cc1ccc(CS(=O)(=O)Cc2ccc(C(=O)NC3CCCC3)o2)cc1	none
Cc1ccccc1C1=CC(=O)CC(C)(C)C1=O	none (no result: Rin1 Abl inh, Neddyl block)
CC1(C)Cc2c(C#N)c(NCCO)nc(-c3ccco3)c2CO1	Neddyl block active
COc1ccc(C)cc1N(C(=O)c1snc(C(N)=O)c1N)C(C(=O)NC1CCCCC1)c1ccc(C)o1 (stereo not drawn)	Neddyl block active
CCN(CC)c1ccc(C(=S)N2CCN(c3ccccc3)CC2)cc1	UHRF1 binding 21
Cc1ccccc1CN1CCN(C(=O)[C@H]2O[C@@H](n3cnc(C(N)=O)n3)[C@H](O)[C@@H]2O)CC1	none (no result: Rin1 Abl inh, Neddyl block)
CC(NC(=O)c1cc2c(=O)n3ccccc3nc2n(CC2CCCO2)c1=N)c1ccccc1 (stereo not drawn)	none (not shown: Neddyl block)
CN(CC(=O)Nc1ccc(N2CCOCC2)cc1)C(=O)CCc1ccccc1Cl	none
COc1ccc2nc(CCN(C)C(=O)C3CCC(=O)N(Cc4cccc(F)c4)C3)[nH]c2c1 (stereo not drawn)	none
Cc1oc2c(C)c3oc(=O)c4c(c3cc2c1C)CCC4	none
COc1ccc(C2NC(=O)CCC2[N+](=O)[O-])cc1 (stereo not drawn)	none
COc1ccc(N(C(=O)c2ccco2)C(C(=O)NC2CCCC2)c2ccncc2)cc1OC (stereo not drawn)	UHRF1 binding 23
O=C(NCc1ccc(F)cc1)c1ccc(NC(=O)C2CCCO2)cc1 (stereo not drawn)	UHRF1 binding 38
CSC(=NS(=O)(=O)c1ccc(N)cc1)NS(=O)(=O)c1cccs1	none
CC(=O)Nc1ccc(Sc2ccccc2C(=O)O)cn1	UHRF1 binding 21
CN1c2ccccc2C(C)(C)C12C=Nc1c(ccc3ccccc13)O2 (stereo not drawn)	none
Cc1cccc(C)c1Nc1c(-c2ccccn2)nc2ccccn12	Neddyl block active
Cc1c(C(=O)N/N=C/c2ccc(O)c(Br)c2)sc(N)c1C#N	Neddyl block active
CCCCOc1ncnc2c1[nH]c1ccc(OC)cc12	none (no result: Rin1 Abl inh, Neddyl block)
CC(=O)N[C@H]1[C@H]([C@H](O)[C@H](O)CO)O[C@](O)(C(=O)O)C[C@@H]1O	none
COc1ccc(-c2noc(Cn3cc(S(=O)(=O)N4CCCC4)ccc3=O)n2)cc1	none
O=C(Cn1nc(-c2ccccc2Cl)ccc1=O)Nc1ccc(Br)cc1	none
C=CCn1c2ccccc2c(=O)c2cc(C#Cc3cc(OC)cc(OC)c3)ccc21	none
Cc1cccn2c(=O)c3cc(C(=O)NCC4CCCO4)c(=N)n(CCc4ccccc4)c3nc12 (stereo not drawn)	none (not shown: Neddyl block)
CCOc1ccc(Cl)cc1-c1cc(C(=O)NCc2cc(C(F)(F)F)cc(C(F)(F)F)c2)[nH]n1	UHRF1 binding 45
COc1ccccc1-c1nc(C#N)c(N2CCN(Cc3ccccc3)CC2)o1	Neddyl block active
NC(=O)C1CCN(C(=O)c2ccc3nc(-c4ccccc4)c(-c4ccccc4)nc3c2)CC1	Neddyl block active
Cc1ccc2c(CN3CCN(CCO)CC3)cc(=O)oc2c1C	none
O=C(O)C1CC=C(Cl)CC1C(=O)NC1CCCCC1 (stereo not drawn)	none (no result: proKLK7 act, UHRF1 binding, LEDGF integ inh, MBD2 DNA inh)
O=C(c1cccc(Br)c1)N1CCN(c2ccc(N3CCOCC3)nn2)CC1	Neddyl block active
CCCCCCCCn1c2c(c(=N)c3ccccc31)CCC2	none
O=C(CN1CCCCC1)Nc1scc2c1c(=O)oc1ccccc12	UHRF1 binding 21
COc1ccc(/C=C2\CCCC3C2=NN(C(=O)CSc2ncn[nH]2)C3c2ccc(OC)cc2)cc1 (stereo not drawn)	Neddyl block active
Cc1cccc(OCC(=O)NC(=S)Nc2ccc(S(=O)(=O)NC3CCCCC3)cc2)c1	none
Nc1nc2c(ncn2[C@@H]2O[C@H](C(=O)NCCc3c[nH]c4ccccc34)[C@@H](O)[C@H]2O)c(=O)[nH]1	none (no result: Rin1 Abl inh, Neddyl block)
CC(=O)C1C(c2ccc(C)cc2)c2c(n[nH]c2C)CC1(C)O (stereo not drawn)	UHRF1 binding 23
Cc1ccc(NC(=S)N(CCCN2CCN(C)CC2)Cc2cccs2)cc1C	none
Cc1ccc(NC(=O)CSc2nnc(Cn3cnc4ccccc43)o2)cc1	UHRF1 binding 21
COc1cccc(C(=O)Nc2ccccc2)c1	none
COc1ccc(-c2ccc(C(=O)NCC3CC3)c3occc23)c(C)c1	none (not shown: Neddyl block)
Cc1cc(Cl)ccc1OCC(=O)N/N=C/c1ccncc1	none
COCCN(C(=O)COC(=O)/C=C/c1cccc(OC)c1)c1c(N)n(CC(C)C)c(=O)[nH]c1=O	Neddyl block active
CC1(C)Oc2ccc3ccc(=O)oc3c2CC1O (stereo not drawn)	Neddyl block active
Cc1ccc(S(=O)(=O)/C(C#N)=C/c2c(N3CCC(C(N)=O)CC3)nc3c(C)cccn3c2=O)cc1	UHRF1 binding 22
NC(=O)C1CCN(C(=O)c2cc(-c3ccc(Cl)s3)nc3ccccc23)CC1	none (not shown: Neddyl block)
CC1CCCN(C(=O)C(Cc2ccccc2)n2cccc2)C1 (stereo not drawn)	none
COc1cc(C(F)(F)F)nc2ccc(C#CCOC(=O)Nc3ccccc3)cc12	UHRF1 binding 21
COc1cccc(/C=C/C(=O)OCC(=O)N2c3ccccc3CC2C)c1OC (stereo not drawn)	Neddyl block active
CC1CCN(C(=O)CSc2nc(N)c3c4c(sc3n2)CN(C)CC4)CC1	none (no result: proKLK7 act, UHRF1 binding, LEDGF integ inh, MBD2 DNA inh)
O=C(NCCS(=O)(=O)N1CCN(c2ccc(F)cc2)CC1)C12CC3CC(CC(C3)C1)C2	none
COc1ccc(-c2nc3nc(C)c(Cc4ccccc4)c(=O)n3[nH]2)cc1	Neddyl block active
O=C1OCC2=C1C(c1ccc(F)cc1)c1cc3c(cc1N2)OCO3 (stereo not drawn)	Neddyl block active
COc1cccc(C(=O)n2ccc3ccc(-c4ccc5ccn(C(=O)c6cccc(OC)c6)c5c4)cc32)c1	none (no result: Rin1 Abl inh, Neddyl block)
Cc1ccc(C(=O)OCC(=O)NCCNC(=O)COC(=O)c2ccc(C)s2)s1	UHRF1 binding 30
COc1ccccc1Cc1c(-c2ccc(C)cc2)nc2ccc(C)cn12	none (no result: Rin1 Abl inh, Neddyl block)
COCCNC(=O)c1cc2c(=O)[nH]c3ccccc3c2s1	Neddyl block active
